# What was measured:
# Experiment in all cases: DAPPL (digital affinity profiling via proximity ligation, sequencing); 10 mM Tris-HCl pH 7.5, 50 mM NaCl, 1 mM DTT, 4% glycerol, room temperature, 30 min; GST-TFs on glutathione beads, 16-mer random dsDNA library, 0.1% formaldehyde crosslink after washing; high values mean tight binding
# Conditions in all cases: protein: recombinant; tags: N-terminal GST; dsDNA, one strand shown
# ELK1 = molecular target: T1, ELK1 (Homo sapiens, UniProt P19419 1-428)
# T1 sequence: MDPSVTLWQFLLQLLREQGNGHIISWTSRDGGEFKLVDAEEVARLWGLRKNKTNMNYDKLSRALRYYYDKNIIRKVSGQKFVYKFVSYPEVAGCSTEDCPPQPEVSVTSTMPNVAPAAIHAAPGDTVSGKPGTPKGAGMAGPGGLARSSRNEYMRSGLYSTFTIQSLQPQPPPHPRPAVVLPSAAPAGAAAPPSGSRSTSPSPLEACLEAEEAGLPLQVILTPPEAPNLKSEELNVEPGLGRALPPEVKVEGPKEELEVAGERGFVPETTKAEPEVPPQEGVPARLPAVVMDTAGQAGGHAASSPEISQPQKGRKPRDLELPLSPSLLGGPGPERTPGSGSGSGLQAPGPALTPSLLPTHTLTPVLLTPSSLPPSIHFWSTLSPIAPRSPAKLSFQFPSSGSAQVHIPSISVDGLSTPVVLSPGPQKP
# How it was run: (§1)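 Pools were built from human transcription factors expressed in yeast as GST fusions, captured on glutathione beads and DNA-barcoded, along with a tag-only sample. Incubation with 200 nmole of a 16-mer random double-stranded DNA library lasted 30 min at room temperature in Tris/NaCl/DTT/glycerol buffer, and was followed by washing, 0.1% formaldehyde crosslinking, proximity ligation, PCR amplification and Illumina NextSeq500 sequencing. Binding signal is the quotient of each hexamer's read frequency for a factor and its frequency for the tag-only sample.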
# ELF1 = ELF1 (Homo sapiens, UniProt P32519 1-619)
# Sequence of ELF1 (P32519 whole entry): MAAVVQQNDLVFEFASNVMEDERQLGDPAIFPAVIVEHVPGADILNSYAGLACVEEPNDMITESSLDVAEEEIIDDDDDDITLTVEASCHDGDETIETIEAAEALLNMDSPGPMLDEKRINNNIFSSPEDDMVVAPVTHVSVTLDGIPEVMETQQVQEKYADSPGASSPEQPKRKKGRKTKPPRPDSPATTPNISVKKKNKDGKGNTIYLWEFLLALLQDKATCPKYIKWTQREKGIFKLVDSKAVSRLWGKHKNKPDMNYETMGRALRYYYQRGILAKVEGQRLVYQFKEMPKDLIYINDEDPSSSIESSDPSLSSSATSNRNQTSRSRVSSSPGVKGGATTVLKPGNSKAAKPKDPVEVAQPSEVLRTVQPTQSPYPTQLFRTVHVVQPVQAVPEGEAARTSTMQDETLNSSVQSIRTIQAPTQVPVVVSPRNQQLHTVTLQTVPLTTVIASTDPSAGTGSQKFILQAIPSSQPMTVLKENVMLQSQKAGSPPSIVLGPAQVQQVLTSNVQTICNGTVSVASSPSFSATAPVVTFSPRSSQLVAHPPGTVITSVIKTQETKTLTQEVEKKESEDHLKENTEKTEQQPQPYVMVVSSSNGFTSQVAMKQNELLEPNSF
# How it was run: as §1
# EHF = molecular target: T2, EHF (Homo sapiens, UniProt Q9NZC4 1-300)
# T2 sequence: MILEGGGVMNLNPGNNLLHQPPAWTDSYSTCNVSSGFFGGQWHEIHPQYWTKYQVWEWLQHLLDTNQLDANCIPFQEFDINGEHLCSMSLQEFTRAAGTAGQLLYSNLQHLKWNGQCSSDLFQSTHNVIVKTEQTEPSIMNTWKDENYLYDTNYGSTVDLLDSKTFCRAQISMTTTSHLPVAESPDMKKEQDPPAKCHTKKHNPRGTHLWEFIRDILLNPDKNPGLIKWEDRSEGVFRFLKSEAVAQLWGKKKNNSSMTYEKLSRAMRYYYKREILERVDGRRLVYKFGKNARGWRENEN
# How it was run: as §1
# SPIB = SPIB (Homo sapiens, UniProt Q01892 1-262)
# Sequence of SPIB (Q01892 whole entry): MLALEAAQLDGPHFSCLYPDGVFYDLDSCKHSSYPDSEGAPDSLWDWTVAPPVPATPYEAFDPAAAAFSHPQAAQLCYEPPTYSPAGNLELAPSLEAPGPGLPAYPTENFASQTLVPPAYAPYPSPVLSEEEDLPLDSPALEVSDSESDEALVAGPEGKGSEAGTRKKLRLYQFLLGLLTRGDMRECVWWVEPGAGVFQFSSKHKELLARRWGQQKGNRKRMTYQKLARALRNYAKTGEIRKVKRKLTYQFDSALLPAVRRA
# How it was run: as §1
# ELK3 = molecular target: T3, ELK3 (Homo sapiens, UniProt P41970 1-407)
# T3 sequence: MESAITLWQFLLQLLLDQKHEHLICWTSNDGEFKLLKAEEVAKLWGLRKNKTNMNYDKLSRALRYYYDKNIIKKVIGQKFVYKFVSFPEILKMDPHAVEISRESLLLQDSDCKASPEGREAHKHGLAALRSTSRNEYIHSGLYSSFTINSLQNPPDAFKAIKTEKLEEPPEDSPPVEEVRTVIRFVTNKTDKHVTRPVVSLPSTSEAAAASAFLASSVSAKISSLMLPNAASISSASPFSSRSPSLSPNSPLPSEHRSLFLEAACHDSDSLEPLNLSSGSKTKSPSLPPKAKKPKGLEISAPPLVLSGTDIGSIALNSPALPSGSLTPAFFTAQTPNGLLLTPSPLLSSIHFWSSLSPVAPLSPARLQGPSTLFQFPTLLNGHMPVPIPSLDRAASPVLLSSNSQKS
# How it was run: as §1
# FEV = molecular target: T4, FEV (Homo sapiens, UniProt Q99581 1-238)
# T4 sequence: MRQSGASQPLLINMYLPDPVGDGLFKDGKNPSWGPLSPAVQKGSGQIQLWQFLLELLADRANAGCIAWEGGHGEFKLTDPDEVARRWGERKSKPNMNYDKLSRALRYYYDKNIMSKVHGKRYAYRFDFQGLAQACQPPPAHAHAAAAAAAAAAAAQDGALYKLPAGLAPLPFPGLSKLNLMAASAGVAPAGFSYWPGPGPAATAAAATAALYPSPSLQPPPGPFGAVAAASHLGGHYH
# How it was run: as §1
# ELK4 = molecular target: T5, ELK4 (Homo sapiens, UniProt P28324-2 1-405)
# T5 sequence: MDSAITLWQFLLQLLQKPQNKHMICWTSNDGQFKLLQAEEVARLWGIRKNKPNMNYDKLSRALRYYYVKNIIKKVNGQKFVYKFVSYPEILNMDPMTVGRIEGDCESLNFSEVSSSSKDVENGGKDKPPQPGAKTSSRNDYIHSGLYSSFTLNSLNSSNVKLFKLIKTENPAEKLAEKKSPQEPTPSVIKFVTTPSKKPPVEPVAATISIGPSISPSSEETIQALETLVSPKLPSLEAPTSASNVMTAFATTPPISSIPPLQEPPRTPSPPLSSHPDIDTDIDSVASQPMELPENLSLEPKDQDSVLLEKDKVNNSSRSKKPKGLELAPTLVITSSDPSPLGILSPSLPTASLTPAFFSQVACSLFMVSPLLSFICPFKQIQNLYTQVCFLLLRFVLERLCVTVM
# How it was run: as §1
# ETV1 = ETV1 (Homo sapiens, UniProt P50549 1-477)
# Sequence of ETV1 (P50549 whole entry): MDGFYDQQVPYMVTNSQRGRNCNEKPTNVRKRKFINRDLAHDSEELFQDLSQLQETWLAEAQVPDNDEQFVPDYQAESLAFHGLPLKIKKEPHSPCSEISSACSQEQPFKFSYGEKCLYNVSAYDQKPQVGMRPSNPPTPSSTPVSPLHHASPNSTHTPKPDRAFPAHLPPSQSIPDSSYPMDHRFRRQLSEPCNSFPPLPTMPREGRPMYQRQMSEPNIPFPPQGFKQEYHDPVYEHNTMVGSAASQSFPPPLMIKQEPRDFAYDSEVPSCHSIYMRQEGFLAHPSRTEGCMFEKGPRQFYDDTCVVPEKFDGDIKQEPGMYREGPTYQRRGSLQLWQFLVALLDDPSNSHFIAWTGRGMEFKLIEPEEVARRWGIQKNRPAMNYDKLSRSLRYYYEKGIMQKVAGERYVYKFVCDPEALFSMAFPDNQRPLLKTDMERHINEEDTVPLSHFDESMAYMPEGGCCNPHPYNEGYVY
# How it was run: as §1
# ETV3L = molecular target: T6, ETV3L (Homo sapiens, UniProt Q6ZN32 1-361)
# T6 sequence: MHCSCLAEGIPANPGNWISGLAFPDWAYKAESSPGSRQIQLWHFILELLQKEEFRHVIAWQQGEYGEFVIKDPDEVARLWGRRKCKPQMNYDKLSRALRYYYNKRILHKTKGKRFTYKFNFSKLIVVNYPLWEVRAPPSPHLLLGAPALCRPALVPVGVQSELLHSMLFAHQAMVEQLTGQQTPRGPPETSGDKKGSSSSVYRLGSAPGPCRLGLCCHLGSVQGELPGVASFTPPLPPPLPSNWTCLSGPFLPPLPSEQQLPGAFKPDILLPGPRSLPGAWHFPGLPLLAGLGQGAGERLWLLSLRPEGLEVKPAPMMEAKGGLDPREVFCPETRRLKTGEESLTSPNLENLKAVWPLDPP
# How it was run: as §1
# ETS2 = molecular target: T7, ETS2 (Homo sapiens, UniProt P15036 1-469)
# T7 sequence: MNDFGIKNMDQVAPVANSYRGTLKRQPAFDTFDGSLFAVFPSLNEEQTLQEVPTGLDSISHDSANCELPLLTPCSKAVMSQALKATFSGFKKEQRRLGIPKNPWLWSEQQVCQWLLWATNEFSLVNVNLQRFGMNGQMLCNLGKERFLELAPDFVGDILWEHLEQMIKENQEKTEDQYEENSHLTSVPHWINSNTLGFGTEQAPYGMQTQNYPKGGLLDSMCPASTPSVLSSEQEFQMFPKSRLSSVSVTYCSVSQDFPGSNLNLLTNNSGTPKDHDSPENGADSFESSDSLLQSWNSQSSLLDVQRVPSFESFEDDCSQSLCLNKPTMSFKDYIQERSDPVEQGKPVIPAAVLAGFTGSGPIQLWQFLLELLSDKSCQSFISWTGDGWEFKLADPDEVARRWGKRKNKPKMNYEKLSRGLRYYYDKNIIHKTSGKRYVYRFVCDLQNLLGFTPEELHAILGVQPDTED
# How it was run: as §1
# SPDEF = molecular target: T8, SPDEF (Homo sapiens, UniProt O95238 1-335)
# T8 sequence: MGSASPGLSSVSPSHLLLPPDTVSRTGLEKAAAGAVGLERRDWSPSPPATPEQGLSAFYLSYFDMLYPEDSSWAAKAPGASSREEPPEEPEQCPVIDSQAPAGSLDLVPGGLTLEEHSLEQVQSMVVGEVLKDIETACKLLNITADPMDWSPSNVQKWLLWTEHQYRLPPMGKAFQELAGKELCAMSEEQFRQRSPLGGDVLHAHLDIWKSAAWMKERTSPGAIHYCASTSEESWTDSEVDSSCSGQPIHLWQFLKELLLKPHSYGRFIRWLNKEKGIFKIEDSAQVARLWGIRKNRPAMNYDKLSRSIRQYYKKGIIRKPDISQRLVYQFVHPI
# How it was run: as §1
sequence,measurement,setting,value
CCACCA,binding signal,ELK1,"1.04 fold enrichment (6-mer frequency, TF over GST control)"
same,binding signal,ELF1,"1.12 fold enrichment (6-mer frequency, TF over GST control)"
same,binding signal,EHF,"1.04 fold enrichment (6-mer frequency, TF over GST control)"
same,binding signal,SPIB,"1.08 fold enrichment (6-mer frequency, TF over GST control)"
same,binding signal,ELK3,"1.03 fold enrichment (6-mer frequency, TF over GST control)"
same,binding signal,FEV,"1.04 fold enrichment (6-mer frequency, TF over GST control)"
same,binding signal,ELK4,"1.14 fold enrichment (6-mer frequency, TF over GST control)"
same,binding signal,ETV1,"1.02 fold enrichment (6-mer frequency, TF over GST control)"
same,binding signal,ETV3L,"1.04 fold enrichment (6-mer frequency, TF over GST control)"
same,binding signal,ETS2,"1.05 fold enrichment (6-mer frequency, TF over GST control)"
same,binding signal,SPDEF,"1.01 fold enrichment (6-mer frequency, TF over GST control)"
